PubChem BioAssay AID720579 (National Center for Advancing Translational Sciences (NCATS), 2013)
Screen size: about 310,000 compounds; about 1,900 (0.61%) were called active. Entries that show only a call come without a potency. About 8% were inconclusive and are not listed. Calls come from the whole dose curve; tested in A549 cells. The full list was thinned out, with actives kept by preference.
Potency is the fitted concentration of half-maximal effect.

Assay: qHTS for Stage-Specific Inhibitors of Vaccinia Orthopoxvirus: mCherry Reporter Primary qHTS; note: nearly all actives have a fitted effect of over 35% in size
Settings: Vaccinia virus mCherry reporter infection, fluorescence; series mostly up to 36.5 µM
In the case of `CN(C)C1=C2C=CC=CC2/C(=C2/C=Cc3ccccc32)C=C1` (stereo not given), the Potency is reported as “inactive”. For `CC(C)(C)CC(C)(C)NCC(O)COCCOc1ccc(Br)cc1` (stereo not given), the Potency was 12.6 µM (active). With `CCOC(=O)c1cc2cc(OC)ccc2n1C1CCN(C)CC1` the Potency was “inactive”. With `COc1ccc(NC(=O)c2sc(=O)n(Cc3ccc(S(=O)(=O)N(C)C)cc3)c2C)cc1` the Potency was “inactive”. For `Cc1ccc(SCc2c(C(=O)N/N=C/c3cccnc3)nnn2-c2nonc2N)cc1`, the activity change, negative = inhibition was -10.8% [at 7.34 µM] (inactive). For `COc1cccc(NC(=O)C2(C)CCN2C(=O)CCC2CCCC2)c1` (stereo not given), the Potency was “inactive”. In the case of `CC1=C(C(=O)N(C(C)C)C(C)C)CC(CC(=O)NCC2CCCCC2)C(=O)N1Cc1ccccc1` (stereo not given), the Potency is reported as “inactive”. In the case of `CC1=C(C(=O)Nc2ccccc2)S(=O)(=O)CCO1`, the Potency is reported as 0.891 µM (active). With `OC(CBr)C[n+]1cccc2cc(Br)ccc21` (stereo not given) the Potency was “inactive”. For `CN(C)CCNC(=O)c1ccc(Cl)c2cc3ccccc3nc12`, the Potency was 1.78 µM (active). In the case of `O=C(NCCOc1ccccc1)N1[C@H]2CC[C@@H]1C=C(c1ccc(F)cc1OCc1ccccc1)C2`, the Potency is reported as “inactive”. With `COCOc1cccc(CN2CCC(C)(Oc3ccc(SC)cc3)C2)c1` (stereo not given) the Potency was “inactive”. With `Cc1cccc(NC(=O)COC(=O)c2ccccc2OCc2cccc(Br)c2)c1` the Potency was “inactive”. For `Cc1ccc(NC(=O)Cn2sc3ccccc3c2=O)cc1`, the Potency was “inactive”. With `Cc1ccc(C(O)c2ncc(-c3ccccc3F)[nH]2)cc1F` (stereo not given) the Potency was “inactive”. With `CN(Cc1cccc2ncccc12)C(=O)c1cnn(-c2nccc(-c3ccccc3F)n2)c1C1CC1` the Potency was 5.62 µM (active). For `COc1ccccc1CNc1nc(Nc2ccccc2Cl)c2sccc2n1`, the Potency was “inactive”. For `Cc1sc(NC(=O)C2=COCCO2)c(C#N)c1C`, the Potency was “inactive”. For `Nc1ncn(C2OC(CO)C(O)C2O)c(=O)n1` (stereo not given), the Potency was 10 µM (active). For `O=C(C1CC(=O)N(c2ccc(F)cc2)C1)N1CCN(c2ccccc2)CC1` (stereo not given), the Potency was “inactive”. For `CCOc1ccc(C(NC(=O)c2cc(OC)c(OC)c(OC)c2)c2cc(Cl)c3cccnc3c2O)cc1` (stereo not given), the Potency was 10 µM (active). With `COc1ccc2sc(-c3ccc(N(C)C)cc3)c(C#CCO)c2c1` the Potency was 12.6 µM (active). For `Cc1c(Cl)c([N+](=O)[O-])nn1CCCC(=O)Nc1cc(Cl)ccc1Cl`, the Potency was “inactive”. In the case of `COc1ccc(C(C(=O)Nc2c(C)cccc2C)N2CCN(c3ccc(C)cc3)CC2)cc1` (stereo not given), the Potency is reported as “inactive”. With `CCOc1ccc(-c2cc(C(=O)N/N=C/c3ccc(O)cc3)c3ccccc3n2)cc1` the Potency was 3.98 µM (active). For `CCCCCNC(=O)C(c1ccc(OC)cc1)n1c(=O)c(-c2ccccc2)nc2ccccc21` (stereo not given), the Potency was “inactive”. For `CC=CCn1c(SCCCc2ccccc2)nc2c1c(=O)[nH]c(=O)n2C`, the Potency was “inactive”. With `COc1cc(CNc2ncnc3c2ncn3[C@H]2CN(Cc3cccs3)C[C@@H](CO)O2)cc(OC)c1OC` the Potency was “inactive”. For `COc1ccc(C(=O)N2CCCCC2c2cc(C(=O)Nc3ccccc3)no2)cc1` (stereo not given), the Potency was “inactive”. For `CCCc1ccc(-c2c(C)sc(NC(=O)c3ccnn3C)c2C#N)cc1`, the Potency was 11.2 µM (active). With `CCCNC(=O)C1(C)CCCN(C(=O)c2oc3ccccc3c2C)C1` (stereo not given) the Potency was “inactive”. With `CCCc1c(-c2ccccc2F)ncn1Cc1ccccc1OC` the Potency was “inactive”. With `Cc1cc(C(=O)CCC(=O)NNC(=O)c2ccccc2O)c(C)s1` the Potency was “inactive”. For `CC(=O)c1cccc(-c2cnc3c(NC=O)cc(-c4ccc(N(C)C)cc4)cn23)c1`, the Potency was “inactive”. With `CCN(CC)C(=O)C(C)N1c2cccc3cccc(c23)S1(=O)=O` (stereo not given) the Potency was “inactive”. With `CCc1nc2ccc(C(=O)Nc3cc(-c4ccccc4)ccc3OC)cn2c1N(CC)CC(=O)N(C)C` the Potency was “inactive”. For `Cc1cc2ccccn2c1C(=O)c1cccc(F)c1`, the Potency was “inactive”. With `CCCC[C@@H]1CN=C(N)N1CCCC` the Potency was “inactive”. With `Cc1ccccc1-c1ccc(Nc2ccc(C(=O)N3CCOCC3)cc2)nn1` the Potency was “inactive”. For `Cc1nc2ccccc2cc1C(=O)N/N=C/c1ccc([N+](=O)[O-])cc1`, the Potency was “inactive”. For `Cc1ccsc1C(=O)N/N=C/c1ccc([N+](=O)[O-])cc1`, the Potency was “inactive”. With `CCOc1ccc(S(=O)(=O)Nc2ccc(OC)nc2)cc1` the Potency was “inactive”. With `O=C(CCCCCNC(=O)c1ccccc1)N/N=C/c1ccccc1` the Potency was “inactive”. For `COc1cccc(/C(C)=N/Nc2ncc(Cl)cc2Cl)c1`, the Potency was “inactive”. With `O=C(N/N=C/c1ccccc1O)/C(=C/c1ccccc1)CCO` the Potency was 7.08 µM (active). For `COc1ccc(CC2c3cc(OC)c(OC)cc3CC[N+]2(C)CCC(=O)OCCCCCOC(=O)CC[N+]2(C)CCc3cc(OC)c(OC)cc3C2Cc2ccc(OC)c(OC)c2)cc1OC` (stereo not given), the Potency was 15.8 µM (active). In the case of `O=C(CO/N=C/c1ccccc1O)NNC(=O)c1ccccc1Cl`, the Potency is reported as “inactive”. In the case of `CCc1oc(-c2ccc(OC)cc2)c(C(=O)OCCCCCO)c1C(C)OCCO` (stereo not given), the Potency is reported as “inactive”. For `CCOC(=O)[C@]12CCCC=C1N(CCC1=CCCCC1)C(=O)[C@H](CC(=O)N1CCSCC1)C2`, the Potency was “inactive”. In the case of `COC(=O)[C@]12CCCCC=C1N(Cc1ccco1)C(=O)[C@H](CC(=O)NCC1CCCCC1)C2`, the Potency is reported as “inactive”. For `O=C(/C=C/c1ccc(Cl)c([N+](=O)[O-])c1)c1ccc(O)cc1`, the Potency was “inactive”. In the case of `Cc1nn(-c2ccccc2)c(C)c1NC(=O)COC(=O)Cc1ccccc1`, the Potency is reported as “inactive”. With `Cc1c(Cl)c([N+](=O)[O-])nn1Cc1ccc(C(=O)N/N=C\c2cc(Cl)ccc2O)o1` the Potency was 6.31 µM (active). For `OC[C@@H]1CN(Cc2cccs2)C[C@H](n2cnc3c(NC4CCCC4)ncnc32)O1`, the Potency was “inactive”. For `OCC(O)C(O)C(O)C(O)C=Nc1ccc(/C=C/c2ccnc3ccccc23)cc1` (stereo not given), the Potency was “inactive”. For `CN1CCN(c2ccc3c(c2)OC[C@H](Cc2ccccc2)NS3(=O)=O)CC1`, the Potency was “inactive”. For `COc1ccc(CN(Cc2ccccc2)C(=O)c2ccc(O)cc2)cc1COc1ccc(NC(C)=O)cc1`, the Potency was “inactive”. In the case of `CC(C)C[C@H]1CNC(=S)N1C[C@H]1CCCN1C[C@H](Cc1ccc(O)cc1)N1C[C@H](Cc2ccc(O)cc2)N(CC2CCCCC2)C1=S`, the Potency is reported as “inactive”. With `OC(c1ccccc1)c1nc(-c2cnc3ccccc3c2)cs1` (stereo not given) the Potency was “inactive”. In the case of `COc1ccc(/C=C/C(=O)c2ccc(NS(=O)(=O)c3ccc(C)cc3)cc2)cc1O`, the Potency is reported as 12.6 µM (active). For `CCCc1nc2c3ccccc3ccn2c1Cc1ccccc1C(F)(F)F`, the Potency was “inactive”. In the case of `O=C1NC(Cc2ccccc2)c2nc3ccc(Br)cc3c(=O)n2-c2cc3ccccc3cc21` (stereo not given), the Potency is reported as “inactive”. For `COc1cccc(CNc2nc(NCc3cccs3)nc3ccsc23)c1`, the Potency was “inactive”. With `COC(=O)[C@]12CCCCC=C1N(Cc1ccc(Cl)cc1Cl)C(=O)[C@H](CC(=O)NCc1cccc3ccccc13)C2` the Potency was “inactive”. In the case of `c1ccc(-c2nccc(-c3ccc(-n4cnc5ccccc54)cc3)n2)nc1`, the Potency is reported as 11.2 µM (active). In the case of `COC(=O)CC1C(C)(C)C(OC(C)=O)C2CC3=C4CC(=O)OC(c5ccoc5)[C@]4(C)CCC3[C@@]1(C)C2=O` (stereo not given in full), the Potency is reported as “inactive”. With `O=C(CCCN1C(=O)/C(=C/c2cccs2)SC1=S)Nc1ccc(O)cc1` the Potency was 10 µM (active). In the case of `Cc1ccc(SCc2c(C(=O)N/N=C/C3CC=CCC3)nnn2-c2nonc2N)cc1` (stereo not given), the Potency is reported as “inactive”. In the case of `O=C(c1ccc(CS(=O)Cc2ccccc2Cl)o1)N1CCN(c2ccccc2)CC1` (stereo not given), the Potency is reported as “inactive”. In the case of `O=C(CCCN1C(=O)C(c2ccccc2)Oc2cccnc21)Nc1ccccc1Br` (stereo not given), the Potency is reported as “inactive”. In the case of `COc1ccc(/C=N/Nc2nc3ccccc3c(=O)[nH]2)cc1`, the Potency is reported as “inactive”. In the case of `CCN1CCCC1CNC(=O)c1ccc2c(c1)NC(=O)/C(=C\c1ccccc1F)S2` (stereo not given), the Potency is reported as “inactive”. For `CCCCCCCCN1C(=O)[C@H](CC(=O)NCC23CC4CC(CC(C4)C2)C3)C[C@@]2(C(=O)OC)CCCCC=C12`, the Potency was “inactive”. In the case of `Cc1ccc(C(=O)NC(C)C(c2cccs2)N2CCOCC2)cc1C` (stereo not given), the Potency is reported as “inactive”. With `CC1(C(=O)Nc2cccc3c2CCCC3)CCN1C(=O)CCc1ccc(Cl)cc1Cl` (stereo not given) the Potency was “inactive”. With `COc1ccc(Cl)cc1NC(=O)CN(C)C(=O)c1cn(-c2ccccc2)nc1-c1cccs1` the Potency was “inactive”. In the case of `CC(C)NC(=O)C1(C)CCCCCN1C(=O)c1ccc(-c2ccccc2)cc1` (stereo not given), the Potency is reported as “inactive”. In the case of `Nc1nc(SCc2ccc([N+](=O)[O-])cc2)c2ncn(C3OC(CO)C(O)C3O)c2n1` (stereo not given), the Potency is reported as “inactive”. In the case of `CC(C)C1N=C2c3ccccc3N=C(SCC(=O)c3ccc(O)c(O)c3)N2C1=O` (stereo not given), the Potency is reported as 11.2 µM (active). With `CCN1C(=O)[C@H]2[C@@H](c3ccc(C(F)(F)F)cc3)N[C@]3(CCCN(Cc4ccc(Br)cc4)C3=O)[C@H]2C1=O` the Potency was “inactive”. With `Cc1cc2ccccn2c1C(C[N+](=O)[O-])c1c(F)cccc1Cl` (stereo not given) the Potency was 10 µM (active). In the case of `O=C(Nc1ccccc1)c1ccc2c(c1)OCCCO2`, the Potency is reported as “inactive”. With `COc1ccc(C(O)c2nc(-c3ccc4c(c3)OCO4)cs2)cc1` (stereo not given) the Potency was “inactive”. For `CC(OC(=O)c1ccc(Cl)cc1O)C(=O)NCCC1=CCCCC1` (stereo not given), the Potency was “inactive”. In the case of `CN(C)c1ccc(/C=N\Nc2ccc([N+](=O)[O-])cc2[N+](=O)[O-])cc1Cl`, the Potency is reported as “inactive”. In the case of `COc1ccc(CNC(=O)C[C@H]2C[C@H](C(=O)N3CCOCC3)[C@@]3(CCC4CCCC4)c4[nH]c5ccc(Cl)cc5c4CCN3C2=O)cc1OC`, the Potency is reported as “inactive”. With `CC(C)C1CCN(C(=O)C2CCC(=O)N(C3CCCCCC3)C2)CC1` (stereo not given) the Potency was “inactive”. For `CCOc1ccc(-n2c(O)c(/C=N/Nc3nc(C)cc(C)n3)c3ccccc3c2=O)cc1`, the Potency was “inactive”. For `CN(C(=O)c1cccc(NC(=O)Cc2cccc(NC(=O)C3CCCN(C(=O)C4CC4)C3)c2)c1)C1CCC1` (stereo not given), the Potency was “inactive”. With `Cc1cc(C)nc(N/N=C/c2c(C)oc3ccccc23)n1` the Potency was “inactive”. With `O=C(CSc1cccc2cccnc12)N/N=C/c1cccnc1` the Potency was 11.2 µM (active). In the case of `Cc1c(CCO)sc[n+]1CC(=O)c1ccc2ccccc2c1`, the Potency is reported as “inactive”. For `COc1cccc(-c2cnc3c(NC(C)=O)cc(-c4cccc(NC(C)=O)c4)cn23)c1`, the Potency was “inactive”. For `Cc1nc2c(OCc3ccc(Cl)cc3)cccn2c1N(C)Cc1cccs1`, the Potency was “inactive”. With `O=C(Nc1cccc(NC(=O)c2ccc(Br)cc2)c1)c1ccccc1` the Potency was “inactive”.
